High-throughput results as filed in PubChem.
Only a selection was taken, and hits are over-represented in it overall.
KDM5B inhibitor: blocks human KDM5B histone demethylase activity; 2.6% of 220,000 active; Potency, µM (series often up to 57.7 µM), most hits filed as inhibitors; Q9UGL1; KDM5B demethylase, FDH-coupled NADH fluorescence (FDH is formaldehyde dehydrogenase); active means well fitted inhibition curve with a large enough effect; further: 0% is about no effect; nearly all actives have a fitted effect of over 70% in size
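Here, H3K4me3 peptide (12.5 µM in substrate mix) is demethylated by KDM5BΔAP, 200 nM final, after 10 min compound exposure. Formaldehyde product is coupled through FDH (0.25 U/mL in mix) to NADH fluorescence; 30-min ΔRFU feeds dose-response curves.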
Starred values were filed as active, the others as inactive; i = inactive. Potency means the concentration at half of the fitted maximal effect.

SMILES | KDM5B inhibitor
COc1ccc(-c2nn(C)c(=O)c3ccccc23)cc1NC(=O)COc1cccc(C)c1 | i
Cc1noc(-c2cn(C3CCCN(C(=O)c4ccc5[nH]ccc5c4)C3)nn2)n1 (stereo not drawn) | i
Cn1c2c(c3ccccc31)CN(C(=O)Nc1ccc(Cl)cc1Cl)CC2 | 22µM*
CN1Cc2cccn2CC1CNC(=O)c1cc(CN2CCOCC2)on1 (stereo not drawn) | 18µM*
Fc1ccccc1-c1noc(-c2nc(C3CC3)no2)n1 | i
Cc1ccc(C2C(C#N)=C(N)OC3=C2C(=O)CC(C)(C)C3)cc1 (stereo not drawn) | i
CCc1nnc2sc(-c3ccc(NC(=O)C(C)(C)C)cc3)nn12 | i
Cc1cccnc1N(Cc1cccs1)C(=O)Nc1cccc(Cl)c1 | i
Cc1cccc(C(=O)NCCc2c[nH]c3ccccc23)c1C | i
Cc1ccc(NC(=O)c2ncoc2-c2cccc(Cl)c2)c(C)c1 | i
O=C(NCCc1ccccc1)c1ccc(Cl)c(S(=O)(=O)N2CCOCC2)c1 | i
COc1ccc(CN(C)C(=O)CSc2nnc(COc3ccc(Cl)cc3)n2C)cc1F | i
COCC(=O)N(C1CCOCC1)C1CCN(C(=O)c2ccc(F)cc2)CC1 | i
Cn1c(O)c(C2=Nc3ccccc3SC(c3ccc(O)cc3)C2)c(=O)[nH]c1=O (stereo not drawn) | i
COCCn1cnc2ccc(-c3ccc4c(c3)OCO4)nc2c1=O | i
CCc1n[nH]c(CC2CCN(C(=O)c3ccc(OC)c(OC)c3)CC2)n1 | i
Cc1ccc(S(=O)(=O)NC(C)(C)C)cc1C(=O)NCc1coc(-c2cccs2)n1 | i
Cn1cccc1CN1CCC2(CC1)CC(=O)c1ccc(Cl)cc1O2 | i
O=C1NCc2ccccc2CC12CCN(Cc1ccc(Oc3ccccc3)cc1)C2 (stereo not drawn) | i
Cc1ccc(-c2csc(-c3nc(-c4cc(C)ccc4C)cs3)n2)cc1 | i
CCc1ccccc1NC(=O)C(=O)NCCc1csc(-c2ccc(C(F)(F)F)cc2)n1 | i
CN(C)C(=O)c1cc2cccnn2n1 | 32µM*
CCCOCCNC(=O)c1c(C)noc1-c1ccc2c(c1)OCO2 | 28µM*
CCc1ccc(N2CC(c3noc(-c4ccsc4)n3)CC2=O)cc1 (stereo not drawn) | i
CCOc1ccc(NC(=O)CSc2nc3ccccc3c(=O)n2CC2CCCO2)cc1 (stereo not drawn) | i
SMILES | KDM5B inhibitor
O=C(NCCC1CCN(C(=O)Nc2cccc(F)c2)CC1)c1ccccc1 | i
O=C(Nc1ccc(-c2nnc3n2CCCC3)cc1)c1ccccc1 | i
CC(C)N1C(=O)C2(CCCC2)C1C(=O)Nc1cccc(OC(F)(F)F)c1 (stereo not drawn) | i
COc1cccc(CN2CCNc3cc(Nc4cccnc4)ncc3C2)c1 | i
Clc1ccc(-c2csc(NC3CC3)n2)c(Cl)c1 | i
COc1ccc(-n2cc(CN3CCCC(CO)C3)c(-c3cccc(F)c3)n2)cc1 (stereo not drawn) | 35µM*
COc1cccc(CC(=O)NCc2cc(N3CCOCC3)ncn2)c1 | i
COc1ncccc1-c1cnc2[nH]cc(CC(N)=O)c2c1 | 32µM*
O=C(Nc1cccc2cccnc12)NC1CCCCC1 | i
CCC(/C=N/NC(N)=O)=C\c1ccccc1 | i
CN1CCC2(C1)CN(CC1CC1)c1ccc(C(=O)NC3CCC3)cc12 (stereo not drawn) | 35µM*
Cn1c(Cl)cnc1COC(=O)CC12CC3CC(CC(Br)(C3)C1)C2 | i
O=C(NCC1Cn2cccc2C(=O)N1Cc1cccnc1)c1n[nH]c(=O)c2ccccc12 (stereo not drawn) | i
O=C(NCC1CCCO1)c1cc2c(=O)[nH]c(-c3ccccc3)cn2n1 (stereo not drawn) | 22µM*
CCn1c(=O)c(=O)n(CC)c2cc(N3CCCCC3)c(NC(=O)c3ccc(OC)c(OC)c3)cc21 | i
CN(C)c1cccc(-c2cnc(NC(=O)C3CCOCC3)c3c2CCO3)c1 | i
COc1ccc(-c2cc(-c3ccc(CO)cc3)cn3cncc23)cc1 | 4µM*
Cn1ncc2c(NCc3ccc(F)cc3)ncnc21 | i
CCC(C(=O)NCc1nnc2c(-c3nc(C(C)C)no3)cccn12)c1ccccc1 (stereo not drawn) | 13µM*
Cc1ccccc1CC(=O)NCC(C)C | i
CCOc1ccc(NC(=O)CSC2=C(C#N)C(c3ccc(Cl)cc3)C3=C(CCCC3=O)N2)cc1 (stereo not drawn) | i
COCCOc1ccc2c(n1)CCN(C(=O)c1ccsc1)C2 | i
COc1ccc(-c2noc([C@@H]3CCCN3C(=O)c3ccccn3)n2)cc1 | i
